FAS TE block = FAS thioesterase domain inhibitors, primary screen, biochemical, fluorescence intensity, uHTS | inhibition, % at 15 µM | hit rate 0.67% among 360,000 | AID 602261, 2012 | recombinant FAS-TE, OMFH fluorogenic substrate, fluorescence endpoint;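 active means compounds whose normalised, plate-corrected inhibition of enzyme fluorescence in the single-dose primary screen is 50% or more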;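 further: 0% = DMSO with enzyme and 100% = substrate without enzyme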
SMARCA2 activ = SMARCA2 (BRM) function activators, primary screen, cell-based, luminescence, high throughput. MG213 cells, MMTV-luciferase reporter, dexamethasone, overnight. activation, % at 9.1 µM. hit rate 1% among 370,000; in the data active means activation above about 7.8%;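 further: 0% = vehicle wells and 100% = reference activator wells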
KLK7 zymogen act = proKLK7 zymogen activators, primary screen, biochemical, fluorescence intensity; hit rate 0.9% among 370,000; AID 652039, 2013; activation, % at 7 µM; Kallikrein-7 (Homo sapiens), P49862; purified proKLK7, EDANS-DABCYL substrate fluorescence; 100% is mature enzyme control, 0% vehicle;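 active means activation above the mean of all tested compounds plus 3 SD, computed per campaign excluding outliers beyond control limits, cut at about 13% in these data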
Target sequence (P49862 whole entry, looked up): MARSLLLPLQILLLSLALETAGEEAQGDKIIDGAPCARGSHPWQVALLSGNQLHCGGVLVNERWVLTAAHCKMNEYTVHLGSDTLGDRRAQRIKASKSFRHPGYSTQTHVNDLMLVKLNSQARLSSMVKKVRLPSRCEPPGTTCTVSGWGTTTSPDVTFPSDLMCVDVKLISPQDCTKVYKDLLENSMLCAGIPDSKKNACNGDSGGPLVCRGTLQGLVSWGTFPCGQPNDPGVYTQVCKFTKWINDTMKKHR
GAA850 FXN act = FXN promoter activators, primary screen, cell-based, luciferase luminescence, HEK293 lucGAA850; activation, % at 6 µM; HEK293 lucGAA850 FXN promoter luciferase reporter, 24 h; percent of 10 µM SAHA response; hit rate 0.56% among 360,000;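 active means activation above the average of all compounds screened plus 3 SD, cutoff fixed separately per campaign, cut at about 7.5% in these data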;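 further: 0% = DMSO wells and 100% = 10 µM SAHA wells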
FAS-TE inh conf = FAS thioesterase domain inhibitors, confirmation, biochemical, fluorescence intensity, single concentration; shares compounds with FAS TE block; recombinant FAS-TE, OMFH fluorogenic substrate; inhibition, % at 15 µM; hit rate 45% among 2,300;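 active means compounds inhibiting the enzyme by at least 50% at 15 µM in any one of the replicates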;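 further: 0% = enzyme with DMSO only and 100% = wells lacking enzyme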
Active calls of the source: *; / = not tested or not shown. An excerpt weighted towards active compounds, which were near 2.9% of everything screened.

SMILES	FAS TE block	SMARCA2 activ	KLK7 zymogen act	GAA850 FXN act	FAS-TE inh conf
Clc1cccc(CN2C3=NCCCN3c3ccccc32)c1	0	-2	1	-2	/
CC(=O)CSc1ccc(-c2nc3cc(C)c(C)cc3[nH]2)cn1	1	-5	2	-12	/
O=C(O)c1ccccc1C(=O)OC1CC2CCC1C2 (stereo unspecified)	-10	-3	0	-1	/
COc1ccc(-n2cc(C(=O)Nc3cc([N+](=O)[O-])ccc3OC)c3ccccc3c2=O)cc1	55*	-3	0	-4	20
COc1ccc(-c2nn(-c3ccccc3)cc2C(=O)N2CCN(S(=O)(=O)c3ccccc3[N+](=O)[O-])CC2)cc1	78*	0	1	-1	26
COc1cc2c(cc1Cl)C(=O)C(F)(c1ccccc1)C(=O)N2 (stereo unspecified)	3	-2	-1	1	/
Cc1cc(C)c2[nH]c(=O)c(CN(Cc3cccs3)C(=S)NCc3ccco3)cc2c1	62*	-4	1	0	27
C=CCC[C@@H](Cc1ccc(F)cc1)C(=O)OC[C@H](Cc1c[nH]c2ccccc12)NC(=O)[C@H](CC=C)CC(=O)NCCO	57*	-1	-1	-3	68*
CC(=O)c1cccc(-c2ccnc3c2CC(C(=O)Nc2ccc(F)c(Cl)c2)O3)c1 (stereo unspecified)	60*	-3	1	-1	58*
Cc1cc(/C=C(\C#N)C(=O)Nc2ccc(F)cc2)c(C)n1-c1ccc(N2CCOCC2)c([N+](=O)[O-])c1	62*	0	1	0	-2
COC(=O)C1=C(C)NC(C)=C(C(=O)OC)C1c1ccco1	-2	0	0	0	/
Cc1ccc(CNC(=O)c2ccc(N3CCC4(CC3)CC(c3ccccc3)=NO4)c(NC(=O)c3ccco3)c2)cc1	64*	0	0	0	13
CCOc1ccc(NC(=O)c2cc3cc4ccc(OC)cc4nc3o2)cc1	-8	-2	0	-1	/
O=C1NC(C(F)(F)F)(C(F)(F)F)N=C2SC=CN12	-3	2	-1	-1	/
CC(C)[C@H](NC(=O)c1cccc(CN(Cc2ccccc2)C(=O)/C=C/c2ccccc2)c1)C(=O)O	0	-1	-1	3	/
CC(C)(C)N1C(=O)[C@H]2[C@@H](c3ccc(Br)cc3)N3C(=O)N(c4ccc(Br)cc4)C(=O)[C@@]3(Cc3ccccc3)[C@H]2C1=O	91*	/	/	-6	51*
Nc1ccc(Cl)c(-c2nc3ncccc3o2)c1	-2	2	0	0	/
CCOC(=O)c1cccc(NC(=O)Nc2ccc(OCC)cc2)c1	2	0	0	-1	/
C#CCN(C[C@H]1[C@H](OC(=O)Nc2cccs2)[C@H](OC(=O)Nc2cccs2)C[C@H]2C(=O)N(c3ccccc3)C(=O)[C@@H]12)S(=O)(=O)c1ccc(C)cc1	54*	-4	0	-2	16
Cc1cccc(C2=NN(c3ccccc3)[C@@H](C(=O)N3CCOC3=O)[C@@H]2c2ccc(Cl)cc2)c1	56*	-3	-202	3	18
CCC(C)NC(=O)CNC(=S)N(Cc1ccccc1F)C1CCCCC1 (stereo unspecified)	4	-2	0	0	/
CCn1cc(C(=O)NCc2ccco2)c(=O)c2cc(S(=O)(=O)N3CCCCCC3)ccc21	78*	-2	-1	-2	58*
COc1cc([N+](=O)[O-])cc(/C=N/NC(=O)c2cncc(Br)c2)c1O	59*	-3	0	1	71*
N#Cc1cc(-c2ccccc2)cn(Cc2c(Cl)cccc2Cl)c1=O	62*	-6	0	2	25*
CNC(=O)COC(=O)c1cc2c(C)nn(-c3ccc(F)cc3)c2s1	-4	-3	0	-1	/
Cc1ccc(S(=O)(=O)Nc2cccc(-c3ccc4nncn4n3)c2)cc1	54*	-1	1	-3	51*
CCOC(=O)N1CCN(C(=O)CCN2C(=O)COc3ccc(C)cc32)CC1	-7	-4	0	-1	/

Source: PubChem
